Bioassay records (PubChem)
hDAT+cocaine = changed hDAT dopamine uptake under cocaine IC80, either direction, primary screen, cocaine antagonist project, cell-based, LLC-PK1 hDAT, [14C]-dopamine uptake, MLSMR; AID 449768, 2010; 110,000 tested, 1.3% active; Sodium-dependent dopamine transporter (Homo sapiens), Q01959; B-score at 10 µM; LLC-PK1 hDAT cells, [14C]-dopamine uptake with cocaine IC80; actives deviate in either direction;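 active = Z score or B-score, a plate-position-corrected score, falls beyond the plate's 99.7% confidence bounds, in either direction; inactive = both scores lie inside the 99.7% bounds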;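 also: scored against the spread of the other compound wells on the same plate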
M1 antagonist = antagonists of rat M1 muscarinic receptor; Muscarinic acetylcholine receptor M1 (Rattus norvegicus), P08482; 64,000 tested, 3.4% active; B-score at 10 µM; CHO-M1 cells, Fluo-4 calcium, ACh EC80 antagonist mode; active compounds read low;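 active = calcium fluorescence response, raw or row-and-column corrected B-score, differing from the plate sample mean either way at a set confidence level, mostly lower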
Target sequence (P08482 whole entry, looked up): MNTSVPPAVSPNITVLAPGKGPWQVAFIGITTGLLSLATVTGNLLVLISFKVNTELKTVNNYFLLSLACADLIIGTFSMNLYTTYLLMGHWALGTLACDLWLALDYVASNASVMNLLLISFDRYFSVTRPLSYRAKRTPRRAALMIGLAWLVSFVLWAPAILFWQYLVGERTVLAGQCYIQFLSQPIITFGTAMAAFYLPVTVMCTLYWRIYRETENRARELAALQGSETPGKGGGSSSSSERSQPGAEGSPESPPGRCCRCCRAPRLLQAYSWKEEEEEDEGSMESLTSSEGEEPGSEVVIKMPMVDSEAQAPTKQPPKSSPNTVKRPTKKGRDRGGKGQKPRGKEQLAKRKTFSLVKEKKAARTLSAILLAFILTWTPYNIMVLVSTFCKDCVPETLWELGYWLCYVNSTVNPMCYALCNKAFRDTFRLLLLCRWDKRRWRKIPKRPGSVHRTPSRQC
FXIa mix inh = FXIa protease inhibitors in compound pools, primary screen, biochemical, 10-compound mixtures; 62,000 tested, 0.19% active; inhibition, % at 5 µM; purified FXIa, fluorogenic substrate, pooled mixtures; AID 680, 2007;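 also: each value is inhibition by a whole ten-compound pool holding the compound; 0% = enzyme with no mixture and 100% = wells lacking enzyme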
FXIIa mix inh = human factor XIIa inhibitors, primary screen, biochemical, pooled compound mixtures, fluorogenic substrate | purified FXIIa | inhibition, % at 5 µM | 62,000 tested, 0.2% active | AID 684, 2007;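 also: 0% = enzyme without compound and 100% = no enzyme blank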
D1 mod = D1 CRE-luciferase signal change, two-sided – cell-based, HEK293 D1, dopamine EC30, D1 allosteric modulator project, primary screen. D(1A) dopamine receptor (Homo sapiens), P21728. dopamine EC30 potentiation; actives deviate in either direction. B-score at 10 µM. 58,000 tested, 5.9% active;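 active = luminescence count or its row- and column-corrected plate score outside the 99.7% band of the plate's sample wells, on either side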
M1 ag = M1 muscarinic receptor agonists, primary screen, CHO-M1 cells, Fluo-4 calcium, agonist mode; B-score at 10 µM; Fluo-4 calcium fluorescence; active compounds read high; AID 626, 2007; 64,000 tested, 3% active;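 active = fluorescence rise, raw or as B-score row- and column-corrected plate score, outside the 99.7% band of its plate's samples, either direction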
M1 antag confirm = rat M1 muscarinic receptor antagonists, confirmation, CHO cells, Fluo-4 calcium, duplicate | ACh EC80 antagonism; active compounds read low | 1,700 tested, 43% active | calcium response (max-min fluorescence) at 10 µM | shares compounds with M1 antagonist;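 active = calcium response below the same-plate mean of wells given acetylcholine alone at its 80%-effect dose, minus 3 SD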;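 also: raw fluorescence intensity difference in arbitrary instrument units and not normalized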
mGluR4 antag = human mGluR4 response to M1 antagonist hits, M1 allosteric modulator project, cell-based, antagonist mode, secondary assay 1. shares compounds with M1 antagonist. CHO-mGluR4 calcium flux, Fluo-4 fluorescence, glutamate EC80; active compounds read low. fluorescence response (max-min) at 10 µM. 1,700 tested, 0.9% active. AID 678, 2007;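 active = fluorescence response below the plate's average for near-maximal glutamate wells, less 3 SD of those wells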;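 also: raw unnormalized fluorescence span taken in the window right after glutamate addition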
Active calls of the source: *; . = no result shown. Hits are enriched below; roughly 7.4% of the tested compounds scored in any of these assays. Rule as the data show it, unless noted: active = inhibition above about 20% (passing the limit was not always enough); inactive = the rest.

SMILES	hDAT+cocaine	M1 antagonist	FXIa mix inh	FXIIa mix inh	D1 mod	M1 ag	M1 antag confirm	mGluR4 antag
C=CCc1ccc(OCCCCCN2CCOCC2)c(OC)c1	0.024	-7*	-6	31	0.16	0.7	102*	227
CN(C)C(CNC(=O)c1cccc(S(=O)(=O)N2CC3(C)CC2CC(C)(C)C3)c1)c1ccco1 (configuration not stated)	0.54	-3.3*	39	2	0.043	0.05	517*	159
O=C(C1CCCCC1)N(CCN1CCCC1)c1nc2ccccc2s1	.	-2.3*	1	7	-1.6	-0.55	718	207
Cc1ccc(-c2cc(C(=O)NCc3ccc4c(c3)OCO4)[nH]n2)c(O)c1C	-1.2	-1.6*	11	-2	-0.049	0.36	653	195
O=C(O)C1CCN(c2ncccn2)CC1	-0.52	1.1	10	5	0.61	-0.14	.	.
COc1ccc(N2CCCCn3c2nc2c3c(=O)[nH]c(=O)n2C)cc1	-0.018	1.2	-1	9	.	-0.38	.	.
COc1ccc(C2C3C(=O)N(Cc4ccccc4)C(=O)C3ON2c2ccccc2)c(OC)c1OC (configuration not stated)	.	-2.9*	14	-16	-0.0021	0.26	654	188
CCCCc1c(C)nn(-c2nnc3c4ccccc4n(CC)c3n2)c1C	1.1	-2.7*	4	8	-1.4	-0.33	591	186
Cn1c(=O)c2c(ncn2CC(=O)N2CCN(c3cccc(Cl)c3)CC2)n(C)c1=O	0.74	-0.12	8	2	0.53	-1.7	.	.
COc1ccccc1-n1c(SCC(N)=O)nnc1-c1ccccc1	-0.064	-0.02	2	8	-0.38	-1.4	.	.
Cc1ccc(N=C2SCCCN2C(=O)c2ccco2)cc1Cl	0.27	-1.9*	4	-6	-0.27	-0.32	532*	240
O=C1C2C3C=CC(C3)C2C(=O)N1c1ccccc1 (configuration not stated)	0.14	0.46	9	12	0.53	1.1	.	.
C[N+]12CCC(CC1)C(OC(=O)C(O)(c1ccccc1)c1ccccc1)C2 (configuration not stated)	-0.44	-16*	-4	2	-0.026	-1.5	16*	243
CCc1ccc(-c2nc(CN3CCC(C(=O)N4CCN(c5ccccc5)CC4)CC3)c(C)o2)cc1	0.88	-2.9*	9	-4	1.4	0.72	486*	255
Cc1noc(C)c1CSc1nc2ccccc2n1CCc1ccccc1	0.38	-3.8*	6	1	2	0.39	572	239
COc1ccc2[nH]c(=O)c(CN(C)C(=O)COc3ccccc3)cc2c1	0.022	-9*	5	-9	0.9	0.017	665	219
CCc1nc(Nc2ccncc2)c2oc3ccccc3c2n1	0.06	-2.4*	-3	0	-0.00093	-0.59	441*	242
CCOc1ccc(/C=N/n2cnnc2)cc1	-0.073	-0.58	5	9	0.77	-0.41	.	.
COc1nc(-c2ccc(C)cc2)ccc1-c1noc(-c2ccco2)n1	0.78	1.2	8	1	0.98	-0.72	.	.
Cc1nc2sc(C(c3cccc(F)c3)N3CCC(C)CC3)c(O)n2n1 (configuration not stated)	1.1	-0.41	-1	12	-0.11	0.31	.	.
COc1cccc(OC)c1NC(=O)Cc1nn(C)c(=O)c2ccccc12	-0.00034	0.54	11	5	-0.078	0.13	.	.
c1coc(C2Nc3cccc4cccc(c34)N2)c1	-0.033	-2.2*	15	5	-0.29	0.25	602	249
CCc1ccccc1NC(=O)N1C2CCCC1CC(NC(=O)C(C)(C)C)C2 (configuration not stated)	0.69	0.012	5	4	0.007	0.12	.	.
Clc1ccc(OCc2nnc(SCCN3CCCCC3)n2Cc2ccco2)cc1	3.3*	-13*	6	-5	-2	0.17	21*	247
COC(=O)C1=C(C)N=C2SCCC(=O)N2C1c1ccc(OC(=O)c2ccco2)cc1 (configuration not stated)	-0.88	.	.	.	.	.	.	.
SMILES	hDAT+cocaine	M1 antagonist	FXIa mix inh	FXIIa mix inh	D1 mod	M1 ag	M1 antag confirm	mGluR4 antag
Cc1ccc(Oc2ncc(CN3CC(C)OC(C)C3)s2)cc1 (configuration not stated)	0.32	.	.	.	.	.	.	.
CCC(C)N(C(=O)COC(=O)Cc1n[nH]c(=O)c2ccccc12)C1CCS(=O)(=O)C1 (configuration not stated)	0.45	-3.6*	3	-4	0.17	0.99	641	242
CC(=O)N1CCN(c2nc3cc4c(cc3nc2NS(=O)(=O)c2ccccc2)OCCO4)CC1	0.69	0.11	-9	6	0.9	0.16	.	.
O=C(NCC1CCCO1)c1c(O)c2c([nH]c1=O)CCCC2 (configuration not stated)	-0.82	-3.6*	5	11	1.2	0.28	555	245
CCOc1cc(-c2cc(-c3ccc(C)o3)nc(N)c2C#N)ccc1O	0.022	.	.	.	.	.	.	.
Cc1ccc(S(=O)(=O)NC2=NCCC2)cc1	1.2	0.87	4	4	-0.69	0.15	.	.
O=C(c1ccco1)n1nc(-c2ccccc2)nc1NCc1ccco1	-0.47	-0.018	7	-19	0.65	-0.36	.	.
N#Cc1c(NC(=O)c2cc(-n3cnnc3)ccc2Cl)sc2c1CCCC2	0.38	-3.2*	-2	12	-0.46	-0.51	630	229
Cc1cc(C)n(C(=O)CCCCCCCCC(=O)n2nc(C)cc2C)n1	-0.93	.	.	.	.	.	.	.
O=S(=O)(c1ccccc1)N1CCN(C2CCN(Cc3ccccc3)CC2)CC1	0.012	-7.5*	4	2	-2.4	0.45	244*	172
Cc1cc(C)nc(NC(=O)CN2C(=O)c3ccccc3C2=O)n1	-1.1	-0.0034	1	19	0.23	-0.13	.	.
COc1ccc(Oc2nnc(-c3ccc(C)cc3)c3ccccc23)cc1	-0.11	.	.	.	.	.	.	.
CCN(CCCc1ccccc1)CCCc1ccccc1	0.015	-13*	9	1	-5	-1.2	18*	256
Cc1sc2ncnc(OCC(=O)c3ccc(S(=O)(=O)N4CCCC4)cc3)c2c1C	-0.13	-3.1*	-4	4	1.1	-0.3	540	236
Cc1cc(C)nc(SCc2nnc(SCc3ccccc3Cl)o2)n1	.	-4.5*	0	0	-0.91	-0.19	515	210
Cc1cc(O)c(-c2cc(C(=O)NCc3ccc4c(c3)OCO4)[nH]n2)cc1C	0.63	-0.081	0	1	-0.21	1.4	.	.
Cc1ccc(C(=O)CC2(O)C(=O)N(C)c3ccc(Br)cc32)c(C)c1 (configuration not stated)	-1	-2.2*	-3	-1	-0.16	-0.38	642	186
